Screens: PubChem, several laboratories
Compounds with a hit are over-represented: about 2% of the library has one in this group of screens.
ABCB6 inh 2: blocks the human ABCB6 transporter; K562-ABCB6 porphyrin accumulation, flow cytometry, 1 h; active compounds read low; fluorescence ratio to DMSO, % at 10 µM; 360,000 compounds, 0.19% hits;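 active = fluorescence ratio to DMSO below 75%, the collection mean minus 3 SD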;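 also: signal is porphyrin accumulated inside mitochondria; 100% equals median channel fluorescence of DMSO control wells; lower ratio means ABCB6 inhibition with less porphyrin fluorescence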
NR1D1 modulator: modulators of human Rev-erb alpha DNA binding | P20393 | Rev-erbα–FITC-DNA binding, fluorescence polarization, 90 min | activity, % at 10 µM | 370,000 compounds, 0.79% hits | AID 1259318;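 active = activity above about 14%, limit read from the data; passing the limit was not always enough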;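 also: 0% = DMSO wells with 35 nM protein and 100% = DMSO wells with 750 nM protein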
VLA-4 inh: inhibition in a human VLA-4 binding assay. VLA-4 expressing cells, ligand binding flow cytometry. inhibition, % (about 7 µM as worked out from the volumes in the protocol). 330,000 compounds, 0.2% hits. AID 2557; in the data active = inhibition above about 50%
Target sequence (P13612 whole entry, looked up): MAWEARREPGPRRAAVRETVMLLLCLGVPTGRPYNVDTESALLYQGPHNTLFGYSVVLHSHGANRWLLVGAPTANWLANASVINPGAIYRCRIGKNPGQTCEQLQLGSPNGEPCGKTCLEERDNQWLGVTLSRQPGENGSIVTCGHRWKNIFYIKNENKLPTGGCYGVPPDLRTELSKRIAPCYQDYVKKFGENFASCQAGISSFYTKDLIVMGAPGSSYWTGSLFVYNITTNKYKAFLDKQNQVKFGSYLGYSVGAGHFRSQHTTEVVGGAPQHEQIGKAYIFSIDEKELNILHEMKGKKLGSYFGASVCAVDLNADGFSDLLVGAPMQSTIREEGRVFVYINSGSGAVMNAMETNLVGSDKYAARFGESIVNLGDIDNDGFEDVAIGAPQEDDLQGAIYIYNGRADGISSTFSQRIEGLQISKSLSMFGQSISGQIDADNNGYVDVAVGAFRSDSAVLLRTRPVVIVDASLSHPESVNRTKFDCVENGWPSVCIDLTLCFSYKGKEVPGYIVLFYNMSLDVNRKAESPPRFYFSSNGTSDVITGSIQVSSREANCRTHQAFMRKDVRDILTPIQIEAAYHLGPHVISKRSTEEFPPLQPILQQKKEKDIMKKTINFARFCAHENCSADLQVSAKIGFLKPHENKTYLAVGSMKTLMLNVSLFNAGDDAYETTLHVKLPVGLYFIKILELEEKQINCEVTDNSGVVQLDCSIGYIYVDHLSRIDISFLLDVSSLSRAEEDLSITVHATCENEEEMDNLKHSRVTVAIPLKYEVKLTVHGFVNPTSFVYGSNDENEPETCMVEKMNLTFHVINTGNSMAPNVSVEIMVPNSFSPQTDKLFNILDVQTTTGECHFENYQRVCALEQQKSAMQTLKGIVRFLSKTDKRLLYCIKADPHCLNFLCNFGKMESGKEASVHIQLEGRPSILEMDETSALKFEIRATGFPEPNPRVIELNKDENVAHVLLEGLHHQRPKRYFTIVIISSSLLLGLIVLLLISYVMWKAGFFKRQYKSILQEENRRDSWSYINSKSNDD
PG9 binder: small molecules binding HIV-1 gp120 antibody PG9 | TR-FRET gp120-PG9 antibody binding | inhibition, % at 6.7 µM | 360,000 compounds, 0.43% hits; in the data active = inhibition above about 8.5%
Exocytosis inh: lytic granule exocytosis inhibition. 360,000 compounds, 0.66% hits. TALL-104 LAMP-1 surface exposure, flow cytometry; cells stimulated with thapsigargin and PMA. inhibition, % at 10 µM. AID 651702;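 active = inhibition above about 55%, limit read from the data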
Exocytosis CP01: blocks lytic granule exocytosis. shares compounds with Exocytosis inh. TALL-104 cells, LAMP-1 externalization, flow cytometry; stimulated with PMA plus thapsigargin. inhibition, % at 10 µM. 1,500 compounds, 11% hits. AID 651954; in the data active = inhibition above about 60%;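 also: 0% = stimulated vehicle wells and 100% = unstimulated wells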
* = called active by the depositor; . = no result given.

SMILES | ABCB6 inh 2 | NR1D1 modulator | VLA-4 inh | PG9 binder | Exocytosis inh | Exocytosis CP01
CC(C)(C)c1ccc(S(=O)(=O)N2CCC(C(=O)NCc3cccs3)CC2)cc1 | . | -3 | . | . | . | .
CCN(CC)C(=O)CC[C@@H]1CC[C@]2(CCCN(C(=O)c3ccco3)C2)O1 | . | 1 | . | . | . | .
C/C(=N/NC(=O)CSc1nnc(SCc2ccc(C)cc2)s1)c1cccc(O)c1 | . | -6 | . | . | . | .
O=C(Nc1ccccc1N1CCOCC1)c1cccc(Oc2ccccc2)c1 | 97 | -1 | 21 | -1 | 63* | -13
O=[N+]([O-])c1cccc(-c2cc(-c3cc(Br)ccc3O)[nH]n2)c1 | 94 | 7 | 3 | 0 | 100* | 99*
COc1ccccc1/C=C/c1onc(C)c1S(=O)(=O)N1CCC(C(=O)NC2CCCCCC2)CC1 | 97 | -4 | -4 | -4 | 70* | -4
C/C=C/c1ccc(OCCOCCNCc2ccccc2)c(OC)c1 | 103 | 0 | 8 | -1 | 70* | -5
CCCNC(=S)N1CCN(c2nc(C)nc3sc4c(c23)CCCC4)CC1 | 100 | -4 | 26 | 1 | 1 | .
O=C(NC1CCCCN(Cc2ccc(Cl)cc2)C1=O)c1ccc(F)cc1 (configuration not stated) | . | -2 | . | . | . | .
CCN1C(c2ccccc2)C(C)C(=O)C(C)C1c1ccccc1 (configuration not stated) | 99 | 11 | 19 | 0 | 58* | -2
O=C(Cc1cn(Cc2ccccc2)c2ccccc12)Nc1ccc(Nc2cccnc2)cc1 | . | 11 | . | 0 | . | .
CCOc1ccccc1Nc1cc(C)nc2ccc(C)cc12 | 96 | 3 | 4 | 1 | 81* | -7
Cc1cccn2c(=O)c(/C=C(\C#N)C(=O)NC3CCS(=O)(=O)C3)c(Oc3ccccc3Cl)nc12 (configuration not stated) | 107 | -1 | 4 | 1 | -2 | .
Cc1ccc(Cc2c(-c3ccco3)nc3c4ccccc4ccn23)cc1 | 105 | -5 | . | 1 | 58* | 0
CN(c1ccccc1)S(=O)(=O)c1cccc(NC(=O)c2ccc3ncsc3c2)c1 | 98 | 4 | 1 | 0 | 67* | 8
COc1ccccc1CNc1nc(NCc2ccc3occc3c2)c2sccc2n1 | 94 | -7 | . | -1 | 93* | 90*
COCCNC(=S)N(C)[C@H]1C[C@H]2c3[nH]c4c(-c5ccc6c(c5)OCO6)cccc4c3CCN2C(=O)[C@H]1[C@H](C)O | . | 1 | . | -2 | . | .
COc1ccc(C(C(=O)N(C)C2CCCC2)N(Cc2ccc(F)cc2)C(=O)c2csc(-c3ccccc3)n2)cc1OC (configuration not stated) | . | 12 | . | . | . | .
O=C1C(=Cc2cccs2)C(=O)c2ccccc21 | 104 | 3 | 25 | -3 | -1 | .
O=C(CSc1nc2c(sc3ccccc32)c(=O)n1CCCN1CCCC1)NCc1ccccc1 | 108 | -2 | -16 | -2 | 67* | 8
CCOC(=O)c1c(NC(=O)CSc2nnnn2-c2ccccc2)sc2c1CC(C)(C)NC2(C)C | 100 | 0 | 6 | -1 | 33 | .
CCN1CCN(c2ccc(S(=O)(=O)N3CCCCC3)cc2NC(=O)Cc2ccccc2)CC1 | 92 | 0 | 19 | 2 | 9 | .
Cc1ccc(-c2noc(CCC(=O)NCC3CCCO3)n2)cc1 (configuration not stated) | 89 | 2 | -8 | 2 | 2 | .
O=C(C[C@H]1C/C=C\C[C@H](Cc2ccc(F)cc2)C(=O)O[C@@H](c2ccccc2)CNC1=O)N[C@@H](CO)Cc1ccccc1 | 91 | -2 | -1 | 0 | 56* | -4
OC1(c2cccc(C(F)(F)F)c2)CCN(c2ncnc3c2[nH]c2ccc(F)cc23)CC1 | 105 | 1 | . | 0 | 96* | 68*
SMILES | ABCB6 inh 2 | NR1D1 modulator | VLA-4 inh | PG9 binder | Exocytosis inh | Exocytosis CP01
O=C(COC(=O)c1ccco1)NC1CCCC1 | 95 | -7 | -7 | 2 | 72* | -13
O=C(NCc1ccc2c(c1)OCO2)C12CN(Cc3ccccc3)CC1C(c1cccc([N+](=O)[O-])c1)=NO2 (configuration not stated) | 93 | -1 | -1 | -1 | 100* | -5
O=[N+]([O-])c1ccc(N2N=C(c3ccccc3)CC2c2ccccc2O)cc1 (configuration not stated) | 206 | -1 | -151 | 1 | 58* | 28
COc1ccccc1CNc1nc(NCCOc2ccccc2)c2sccc2n1 | 98 | 2 | . | -1 | 56* | 45
COC(=O)C12CCCN1C1C(=O)N(Cc3ccc(C(N)=O)cc3)CC1C2 (configuration not stated) | . | 1 | . | . | . | .
CCC(=O)Nc1ccc2c(c1)C(=O)N(C)[C@@H]1CC[C@@H](CC(=O)OC)O[C@H]1CO2 | . | -5 | . | . | . | .
CCOC(=O)C1(Cc2ccccc2)CCCN(C2CCCC2)C1 (configuration not stated) | 97 | -3 | 3 | 0 | 59* | -4
CCCCCCNC(=O)c1cccc(-c2ccc(C)c3ccccc23)n1 | 89 | 9 | 27 | 0 | 58* | -12
CN(C)S(=O)(=O)c1ccc(Cl)c(NC(=O)CSc2nc3c(cc2C#N)C(=O)CCC3)c1 | 90 | -1 | 7 | -2 | 35 | .
COc1cc2c(cc1OC)[C@@H]1Cc3cc4c(cc3[C@H](C2)N1C)OCO4 | 93 | -3 | -5 | -1 | 79* | -14
CCc1ccc(-n2c(SCC(=O)Nc3cccc(S(=O)(=O)NC4=NCCCCC4)c3)nc3ccccc3c2=O)cc1 | 103 | -3 | 17 | 0 | 0 | .
Cc1cc(Br)cc(Cl)c1OCC(=O)N1CCN(C(=O)c2ccco2)CC1 | 100 | -5 | 14 | 1 | 89* | -14
CC(=O)CCc1oc2c([N+](=O)[O-])cccc2c1-c1ccc(C)o1 | 105 | 3 | -20 | 0 | 72* | -5
O=C(CCN1CCOCC1)c1ccc2c(c1)OCCO2 | 102 | -5 | -1 | 1 | 85* | -8
COc1cc(CNC(C)c2ccccc2)cc(Br)c1OCc1ccc(F)cc1 (configuration not stated) | 111 | 2 | 10 | -2 | 65* | -13
CC(Oc1ccccc1Cl)C(=O)Nc1ccc(S(=O)(=O)N2CCCC2)cc1 (configuration not stated) | 100 | -1 | 32 | 2 | -8 | .
O=S1(=O)c2ccc(N3CCSCC3)cc2Oc2ccccc2CN1Cc1cn(Cc2cccc(F)c2)nn1 | . | 12 | . | . | . | .
CCN(CC)CCNc1nc(-c2ccc(OC)cc2)c(-c2ccc(OC)cc2)s1 | 99 | 3 | 4 | 0 | 66* | -2
CCOC(=O)c1c(NC(=O)CSc2nnnn2-c2ccccc2OCC)sc2c1CC(C)(C)NC2(C)C | 91 | 1 | 8 | 1 | 65* | 63*
CCOc1ccc(N2C(=O)CC(N3CCOCC3)C2=O)cc1 (configuration not stated) | 102 | 5 | -6 | 1 | 4 | .
COc1ccc(OC)c(-c2csc(NC(=O)Cc3ccc(F)cc3)n2)c1 | 100 | 5 | -8 | -1 | 97* | -12
Cc1nc(N)c(C#N)c(-c2cccnc2)c1-c1ccccc1 | 96 | 2 | -2 | 6 | 0 | .
